# Screening results (PubChem BioAssay)
# Only some compounds are listed: those with a hit (about 14% of all), similar ones and a draw of the others.
# Pf growth 96h: P. falciparum growth inhibition at 96 hour, primary screen for plastid delayed-death inhibitors; P. falciparum luciferase reporter growth, 96 h; Potency, µM (titrated, usually from 28.7 µM), inactives show top-dose activity change, negative = inhibition, usual class: inhibitors; AID 504834; actives 6.9% (n = 320,000); note: potency is the fitted concentration of half-maximal effect
#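 Infected RBCs, 2% Hct / 0.05% parasitemia final; luciferase-reporter P. falciparum; cpd 96 h, 37 C, 5% CO2; luciferase detection reagent; luminescence.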
# Sm TGR block: S. mansoni TGR enzyme inhibition. Q962Y6. purified TGR, DTNB reduction, TNB absorbance 405 nm. Potency, µM (top dose mostly 114 µM), for inactives: at the top dose activity change, negative = inhibition, most hits filed as inhibitors. actives 3% (n = 360,000); note: potency is the fitted concentration of half-maximal effect; nearly all actives have a fitted effect of over 60% in size
#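 Kinetic colorimetric format: TGR-catalysed, NADPH-driven DTNB reduction monitored via TNB absorbance. Enzyme dispensed at 20 nM; compound exposure 15 min at room temperature before reaction start.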
# HCMV antiviral: blocks human cytomegalovirus replication. HFF cells, HCMV-luciferase reporter, 72 h; hits give low values. AID 1259415. actives 4.5% (n = 410,000). activity change, negative = inhibition, % at 57.5 µM; in the data active = activity change below about -60%; inconclusive = no clear call, values can overlap the other calls; inactive = above about -39%
#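 HFF cells seeded 16 h at 37C, treated with compounds, infected with luciferase-reporter HCMV at MOI 1 PFU/cell; luciferase read at 72 h post infection, normalized to buffer-only and Salinomycin controls.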
# Giardia FBPA inh: inhibitors of Giardia lamblia fructose-1,6-bisphosphate aldolase | A8B2U2 | purified Giardia FBPA | Potency, µM (series often up to 59.6 µM), without a hit: top-dose activity, negative = inhibition, most hits filed as inhibitors | actives 0.71% (n = 290,000) | AID 2451; note: potency is the fitted concentration of half-maximal effect; nearly all actives have a fitted effect of over 55% in size
# Target sequence (A8B2U2 whole entry, looked up): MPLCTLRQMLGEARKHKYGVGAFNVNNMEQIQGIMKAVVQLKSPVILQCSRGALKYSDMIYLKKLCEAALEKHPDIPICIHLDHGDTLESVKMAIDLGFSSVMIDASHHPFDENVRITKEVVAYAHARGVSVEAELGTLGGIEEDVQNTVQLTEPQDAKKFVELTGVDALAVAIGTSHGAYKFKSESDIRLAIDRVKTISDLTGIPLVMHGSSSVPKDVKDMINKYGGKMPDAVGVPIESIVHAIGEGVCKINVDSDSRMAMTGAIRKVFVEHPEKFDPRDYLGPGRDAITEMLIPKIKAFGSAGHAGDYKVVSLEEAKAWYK
#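 Giardia FBPA (40 nM reagent) was preincubated 10 min at RT with compound (up to 57.5 uM final), then substrate plus GAPDH/TPI/NAD/arsenate coupling system with diaphorase/resazurin was added; resorufin fluorescence (525/598 nm) was read after 20 min.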
# Pf growth 48h: P. falciparum growth inhibition at 48 hours (one generation) | actives 5.9% (n = 310,000) | AID 504832 | Potency, µM (top dose mostly 28.7 µM), without a hit: at the top dose activity change, negative = inhibition, actives largely listed as inhibitors | P. falciparum luciferase growth in erythrocytes, 48 h; note: potency is the fitted concentration of half-maximal effect
#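 Luciferase-expressing parasites in RBCs, 2% Hct / 0.1% parasitemia final; RPMI 1640 + 0.5% Albumax; 37 C, 5% CO2, one generation; luminescence read-out, lower signal = inhibition.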
# * hit, by the source's call; ? = inconclusive; . = no result given; + = active, no number; [ ] = remark or other dose. Unless noted, calls come from the whole dose curve; as a rule, active = well fitted curve in the direction sought with a large enough effect; inconclusive = small, poorly fitted or top-dose-only effect, or another doubt; inactive = no such curve, though single readings can be large; an effect the other way counts as inactive or inconclusive. % is set by controls: 0 for no effect and ±100 for the full control effect.
SMILES,Pf growth 96h,Sm TGR block,HCMV antiviral,Giardia FBPA inh,Pf growth 48h
O=C(COC(=O)CCNS(=O)(=O)c1cccs1)Nc1ccccc1,25%,1%,21,.,0%
CCN(CC)c1nc2c(S(=O)(=O)c3cccc(Cl)c3)nnn2c2ccsc12,.,2%,-61*,.,.
FC(F)(F)c1nnc2ccc(NCc3ccccc3)nn12,?,3%,21,1%,?
CC(=O)c1cccc(NC(=S)Nc2cccc3ccccc23)c1,7%,?,-38,-25%,0%
CC(SC1=NCCN1S(=O)(=O)c1ccccc1)c1ccccc1 (centres undefined),13µM*,-27%,6,.,-23%
CC(C)(O)C#Cc1ccc(N2C(c3ccsc3)=Cc3ccc(F)cc3C2c2c[nH]c3ccccc23)cc1 (centres undefined),.,.,-63*,.,.
Cc1ccc(C)c(C(=O)CN2C(=O)c3ccccc3S2(=O)=O)c1,307%,-3%,4,.,197%
COCCNC(=O)C1(C)CCCN(C(=O)c2c(F)ccc(C)c2F)C1 (centres undefined),.,.,-64*,.,.
Nc1ccc(Oc2c(Cl)cccc2Cl)nc1,10%,?,-10,-1%,35%
O=S(=O)(c1ccc(SCc2ccc(Cl)cc2)nc1)N1CCCC1,?,-1%,-18,.,12µM*
COc1cc(OC)c(NC(=O)c2ccc3c(SCC(=O)O)c4c(nc3c2)CCCC4)cc1Cl,226%,-6%,?,-7%,5.2µM*
CC(NC(=O)C(=O)N1CCCCC1)C(c1cccs1)N1CCN(c2ccccc2)CC1 (centres undefined),?,0%,+,20%,?
COc1cc(C(C(=O)NCc2ccccc2)N(C(=O)c2snc(C(N)=O)c2N)C2CCCC2)cc(OC)c1OC (centres undefined),4.7µM*,-4%,-36,-26%,13µM*
Cn1nc(C(C)(C)C)cc1C(=O)N1CCCC(C)(C(=O)NS(=O)(=O)C2CC2)C1 (centres undefined),.,.,15,.,.
ClC(Cl)Cl,-1%,.,.,.,-3%
C=CCOC(=O)COc1ccc2c3c(c(=O)oc2c1)CCCC3,.,.,-22,.,.
Cn1c(SCc2nc3ccccc3s2)nnc1-c1cccs1,.,0%,8,-15%,-25%
COc1ccc(NC(=O)c2sc3ncnc(N4CCN(c5ccccn5)CC4)c3c2C)cc1Cl,?,-6%,?,.,6.6µM*
C#CCOCCOCCOCCNc1nc(N2CCN(C(=O)CCCCCCCCCCNC(=O)[C@H]([C@@H](C)CC)n3cc(CCCCCN)nn3)CC2)nc(N2CCN(C(=O)CCCCCCCCCCNC(=O)[C@@H]([C@H](C)O)n3cc(C)nn3)CC2)n1,0.37µM*,-29%,.,.,0.47µM*
O=C(NCC1CCCO1)c1ccc(COc2ccc(F)cc2)o1 (centres undefined),-18%,35µM*,21,1%,37%
Cc1cc(C)nc(NC(=O)c2ccc(C)o2)n1,2%,-20%,-98*,.,38%
Cc1cccc(CC(=O)N[C@@H](Cc2ccccc2)C(O)c2nc3ccccc3[nH]2)c1 (some centres undefined),.,.,-9,.,.
O=C(N/N=C/c1ccccc1Cl)c1cccc(F)c1,74%,12%,58,-2%,123%
Cc1ccc(C(=O)OCn2ncc(Cl)c(Cl)c2=O)cc1,?,4µM*,-102*,6%,?
COC(=O)CSc1[nH]c2ccc(Br)cc2c1[N+](=O)[O-],23%,2.5µM*,-15,3%,22%
SMILES,Pf growth 96h,Sm TGR block,HCMV antiviral,Giardia FBPA inh,Pf growth 48h
O=C(N/N=C/c1c(O)n(-c2ccccc2Cl)c(=O)c2ccccc12)c1cccnc1,?,-22%,25,12%,?
CC(C)Oc1ccc(CNC(=O)CCCn2c(=O)c3cccn3c3ccccc32)cc1,.,-16%,-11,.,.
CCN(CC)c1ccc(NC(=O)CN2CCN(CC(=O)Nc3ccccc3F)CC2)cc1,28%,-21%,42,-10%,12µM*
Cc1ccc(-c2cc(C(=O)N/N=C/c3c(C)nn(-c4ccccc4)c3C)[nH]n2)cc1,6.6µM*,3%,-98*,1%,12µM*
O=[N+]([O-])c1ccc(/C=N/N=C/c2ccc([N+](=O)[O-])o2)o1,-5%,10µM*,-100*,?,4.1µM*
O=C(Nc1ccc(N=Nc2ccccc2)c(NC(=O)C2CCCO2)c1)C1CCCO1 (centres undefined),?,-10%,-61*,1%,-17%
c1ccc(-n2ncc3c(NCCN4CCOCC4)ncnc32)cc1,12µM*,-1%,117,-4%,85%
Cc1nc2nc(SCC(=O)NCCCN3CCCCCC3)nn2c(C)c1Cc1ccccc1,-29%,0%,-65*,-2%,0%
Cc1ccc(/C=N/Nc2ncc(Cl)cc2Cl)s1,?,-1%,-64*,-11%,.
Cc1ccc2cccc(OC(=O)c3cccnc3Oc3ccccc3)c2n1,.,.,19,.,.
N/C(=N\OS(=O)(=O)c1ccccc1)c1ccncc1,8.3µM*,1%,-5,.,?
CC[C@@H]1OC(=O)[C@@H](C)[C@H](O[C@H]2C[C@@](C)(OC)[C@@H](O)[C@H](C)O2)C(C)[C@H](O[C@H]2O[C@@H](C)C[C@@H](N(C)C)[C@@H]2O)[C@@](C)(O)C[C@H](C)C(=O)[C@@H](C)[C@H](O)[C@@]1(C)O (some centres undefined),.,.,.,9%,.
COc1cc(C(=O)c2ccccc2)c(OC)cc1C(=O)Nc1ccc(O)cc1,6%,-2%[57.1 µM],-27,-6%,-26%
O=C(N/N=C/c1ccc(N2CCOCC2)s1)c1ccccc1Cl,?,-26%,50,-7%,-30%
Cc1nn(C)c(C)c1CN(C)S(=O)(=O)c1ccc2ccccc2c1,?,0%,-82*,0%,13µM*
O=C(Nc1ccc(Cl)cc1)Nc1nnc(CSCc2ccccc2Cl)s1,?,-8%,-91*,4%,?
CC(C)(C)n1cccc1/C=C1\C(=O)NC(=O)N(c2ccccc2)C1=O,10µM*,?,8,0%,-7%
Cc1cccn2c(=O)c(-c3nnn[nH]3)cnc12,?,.,.,.,-2%
O=C(Cn1nnc(-c2ccccc2F)n1)Nc1ccc2c(c1)OCCO2,-18%,-4%,43,-8%,21%
O=C(C1CCN(S(=O)(=O)c2cccc3cccnc23)CC1)N1CCN(c2ccc(Cl)cc2)CC1,-25%,-10%,-79*,1%,.
O=C1c2ccc(-c3nc4ccccc4o3)cc2C(=O)N1Cc1ccccc1,.,.,-105*,.,.
c1cc(-c2ccc3nncn3c2)ccc1CN1CCOCC1,.,.,22,.,.
CC(C)(C)OC(=O)NCCCCCNC(=O)c1[nH]cnc1C(=O)Nc1ccc(Cl)cc1,?,-5%,-39,.,10µM*
CC(=O)N1[C@H](Cc2ccccc2)C=C[C@]1(C)C(=O)NCc1ccccn1,4%,-31%,-6,-15%,15%
CSc1nc2sc3c(c2c(=O)n1-c1ccccc1C)CCCC3,.,9%,7,.,.
O=C1CC(c2ccco2)CC(O)=C1C=NCC1CCNCC1 (centres undefined),?,?,4,-23%,26%
CCOC(=O)[C@]12CCC=C1N(Cc1ccc(Cl)cc1Cl)C(=O)[C@H](CC(=O)NCCCOC)C2,.,.,-7,.,.
